A selection: hits, their analogues and other compounds. The true share with any hit is near 4.1%.
Vc quorum ag – inducers of Vibrio cholerae quorum light production without autoinducers, primary screen, BH1578 luxS cqsA deficient, single point | activation, % at 18.7 µM | V. cholerae BH1578 lux reporter, luminescence, 6 h | 0.16% of 350,000 active | AID 588436, 2011; in the data active means activation mostly above about 9.7%, no sharp cut-off
Rv3671c inh – Rv3671c serine protease inhibitors, primary screen, biochemical, fluorescence polarization, M. tuberculosis H37Rv; P9WHR9; inhibition, % at 5.96 µM; 0.048% of 320,000 active; in the data active means inhibition above about 38%;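 further: extracellular domain of Rv3671c used as enzyme; 0% = enzyme with DMSO and 100% = no enzyme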
Mtb FBA inh – Mtb FBA enzyme inhibitors, primary screen, biochemical, fluorescence, strain H37Rv; Fructose-bisphosphate aldolase (Mycobacterium tuberculosis (strain ATCC 25618 / H37Rv)), …; purified M. tuberculosis FBA, fluorescence read-out; inhibition, % at 1 µM; 2.3% of 360,000 active; AID 588726, 2011; in the data active means inhibition above about 27%;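 further: 0% = vehicle and 100% = reference inhibitor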
Mtb UGM inh – M. tuberculosis UGM enzyme inhibitors, primary screen, biochemical, fluorescence polarization, single point | purified UGM, fluorescence polarization probe displacement | inhibition, % at 10 µM | 0.06% of 320,000 active | AID 504406, 2011; in the data active means inhibition above about 10%, passing the limit was not always enough
GDH-TPI inh – GDH-TPI coupling enzyme inhibitors, primary screen, artefact control for M. tuberculosis FBA inhibitor project, biochemical, absorbance, full deck; GDH-TPI coupled enzyme counterscreen, NADH absorbance; inhibition, % at 4.8 µM; 1.2% of 360,000 active; AID 588335, 2011; in the data active means inhibition above about 30%;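 further: 0% = DMSO wells and 100% = wells lacking the enzyme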
RecA intein inh – Mtb RecA intein splicing inhibitors, primary screen, biochemical, fluorescence, HTS; Protein RecA (Mycobacterium tuberculosis (strain ATCC 25618 / H37Rv)), P9WHJ3; AID 2221, 2009; cell-free RecA intein splicing; inhibition, % (concentration not given with the values); 0.75% of 290,000 active; in the data active means inhibition above about 30%;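 further: 0% = vehicle wells and 100% = reference inhibitor control wells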
Target sequence (P9WHJ3 whole entry, looked up): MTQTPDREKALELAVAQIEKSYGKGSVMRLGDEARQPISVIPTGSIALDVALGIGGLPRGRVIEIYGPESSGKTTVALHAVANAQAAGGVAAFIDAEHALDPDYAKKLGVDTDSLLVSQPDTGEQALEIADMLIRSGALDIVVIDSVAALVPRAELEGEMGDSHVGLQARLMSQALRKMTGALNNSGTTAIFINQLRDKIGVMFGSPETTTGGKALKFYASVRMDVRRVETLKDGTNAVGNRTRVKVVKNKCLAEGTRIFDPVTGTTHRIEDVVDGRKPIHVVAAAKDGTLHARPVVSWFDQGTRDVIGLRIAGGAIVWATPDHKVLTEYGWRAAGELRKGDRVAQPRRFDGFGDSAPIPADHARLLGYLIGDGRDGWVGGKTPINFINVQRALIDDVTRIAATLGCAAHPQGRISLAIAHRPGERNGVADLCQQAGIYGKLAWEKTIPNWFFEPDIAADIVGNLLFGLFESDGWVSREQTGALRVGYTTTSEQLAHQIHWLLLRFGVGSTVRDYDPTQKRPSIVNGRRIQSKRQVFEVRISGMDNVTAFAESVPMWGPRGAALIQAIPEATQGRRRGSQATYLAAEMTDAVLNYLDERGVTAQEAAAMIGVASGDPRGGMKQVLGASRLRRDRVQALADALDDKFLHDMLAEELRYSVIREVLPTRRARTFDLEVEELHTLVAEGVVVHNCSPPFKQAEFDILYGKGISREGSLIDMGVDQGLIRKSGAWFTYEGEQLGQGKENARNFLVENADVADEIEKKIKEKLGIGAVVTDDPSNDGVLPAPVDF
GFP chromophore – counter-screen: blocks GFP chromophore formation, dose response, counter-screen, biochemical, fluorescence, homogeneous; shares compounds with RecA intein inh; cell-free GFP chromophore formation; EC50, µM; 83% of 2,100 active; AID 434968, 2010; call rule not given here
* hit, by the source's call.

Results for CCCCn1c(NS(=O)(=O)c2ccc(C)cc2)c(S(=O)(=O)c2ccccc2)c2nc3ccccc3nc21 ?
Vc quorum ag: -1; Rv3671c inh: -143; Mtb FBA inh: 5; Mtb UGM inh: 1; GDH-TPI inh: 8; RecA intein inh: 83*; GFP chromophore: >38

What do the screens show for `COc1ccc(S(=O)(=O)N2CCN(C(=O)C3CC3)CC2)cc1`?
Vc quorum ag: 0; Rv3671c inh: -4; Mtb FBA inh: 4; Mtb UGM inh: 1; GDH-TPI inh: 6

Results for COc1ccc2oc(C(=O)OCC(=O)NCc3ccccc3OC)c(C)c2c1 ?
Vc quorum ag: inactive; Rv3671c inh: -11; Mtb FBA inh: 18; Mtb UGM inh: -1; GDH-TPI inh: 4; RecA intein inh: -1

How did O=C(c1cc2ccccc2cc1O)N1CCCC1 do in these assays?
Vc quorum ag: -1; Rv3671c inh: 3; Mtb FBA inh: -1; Mtb UGM inh: 3; GDH-TPI inh: -7; RecA intein inh: -10

Results for Cc1cccc(C(=O)OCC(=O)Nc2c(C)n(C)n(-c3ccccc3)c2=O)c1O ?
Vc quorum ag: 0; Rv3671c inh: 1; Mtb FBA inh: 0; Mtb UGM inh: 0; GDH-TPI inh: -15

How did CCOC(=O)N1CCN(C(=O)c2ccc3nc4ccc(Cl)cc4c(=O)n3c2)CC1 do in these assays?
Vc quorum ag: -3; Rv3671c inh: 0; Mtb FBA inh: 12; Mtb UGM inh: 0; GDH-TPI inh: 7; RecA intein inh: -24

How did O=C(O)/C=C/C(=O)Nc1ccc(SC(F)(F)C(F)(F)C(F)(F)F)cc1 do in these assays?
Vc quorum ag: 0; Rv3671c inh: -6; Mtb FBA inh: -5; Mtb UGM inh: 1; GDH-TPI inh: -3; RecA intein inh: 67*; GFP chromophore: 37*

What do the screens show for `CC(Oc1cc2oc(=O)c3c(c2cc1Cl)CCCC3)C(=O)NCc1ccccn1` (configuration not stated)?
Vc quorum ag: -1; Rv3671c inh: -5; Mtb FBA inh: 14; Mtb UGM inh: -3; GDH-TPI inh: 13; RecA intein inh: -3

What do the screens show for `COc1ccc(CCNC(=O)CCC(=O)Nc2ccc3nc(N4CCN(C)CC4)cc(C)c3c2)cc1OC`?
Vc quorum ag: 0; Rv3671c inh: 2; Mtb FBA inh: 13; Mtb UGM inh: 5; GDH-TPI inh: -8; RecA intein inh: 0

What do the screens show for `CC(C)(C)c1[nH]nc2c1C(Cc1ccccc1)C(C#N)=C(N)O2` (configuration not stated)?
Vc quorum ag: inactive; Rv3671c inh: 2; Mtb FBA inh: 1; Mtb UGM inh: 3; GDH-TPI inh: 3; RecA intein inh: 54*; GFP chromophore: 20*

How did CCOC(=O)CNc1c(-c2ccc(OC)cc2)nc2ccc(Cl)cn12 do in these assays?
Vc quorum ag: 0; Rv3671c inh: -2; Mtb FBA inh: 1; Mtb UGM inh: 3; GDH-TPI inh: 14; RecA intein inh: -6

Results for Oc1cc(O)c2c(c1)O[C@H](c1ccc(O)c(O)c1)[C@H](O)C2 ?
Vc quorum ag: inactive; Rv3671c inh: 0; Mtb FBA inh: 3; Mtb UGM inh: 2; GDH-TPI inh: 8; RecA intein inh: 36*; GFP chromophore: >38

What do the screens show for `O=C(c1[nH]c(C(F)(F)F)nc1-c1ccccc1)N1CCN(c2ccccn2)CC1`?
Mtb FBA inh: -1

What do the screens show for `O=C1C=C(Nc2ccccc2)c2ccccc2C1=O`?
Vc quorum ag: inactive; Mtb FBA inh: -7; GDH-TPI inh: 8; RecA intein inh: 70*; GFP chromophore: 0.85*

How did O=Cc1ccc(Sc2nnc(-c3ccccc3)o2)c([N+](=O)[O-])c1 do in these assays?
Vc quorum ag: inactive; Rv3671c inh: 4; Mtb FBA inh: -1; Mtb UGM inh: 0; GDH-TPI inh: 16; RecA intein inh: 55*; GFP chromophore: 26*

How did CN1C2CCC1/C(=C/c1ccccn1)C(=O)/C2=C\c1ccccn1 do in these assays?
Vc quorum ag: 0; Rv3671c inh: 0; Mtb FBA inh: -3; Mtb UGM inh: 0; GDH-TPI inh: 46*

How did Cc1cc(C2C(C#N)=C(N)Oc3n[nH]c(C)c32)c(C)s1 (configuration not stated) do in these assays?
Vc quorum ag: inactive; Rv3671c inh: -1; Mtb FBA inh: -1; Mtb UGM inh: 0; GDH-TPI inh: 4; RecA intein inh: 81*; GFP chromophore: 37*

What do the screens show for `Cc1nc(NN)c2c3c(sc2n1)COC(C)(C)C3`?
Vc quorum ag: -18; Rv3671c inh: 4; Mtb FBA inh: 4; Mtb UGM inh: -3; GDH-TPI inh: 10; RecA intein inh: -4

How did CC(c1nccs1)N(C)c1nc2nonc2nc1N(C)C (configuration not stated) do in these assays?
Vc quorum ag: inactive; Rv3671c inh: 1; Mtb FBA inh: 2; Mtb UGM inh: 0; GDH-TPI inh: 25; RecA intein inh: -1

How did COn1c(-c2ccccc2)nc2c1CCc1nonc1-2 do in these assays?
Vc quorum ag: -1; Rv3671c inh: -1; Mtb FBA inh: 5; Mtb UGM inh: 1; GDH-TPI inh: 4; RecA intein inh: 0

Results for Cc1cc(C)c2c(c1)-c1c(ssc1=S)C(C)(C)N2C(=O)CSc1nncn1C ?
Vc quorum ag: 0; Rv3671c inh: 4; Mtb FBA inh: -3; Mtb UGM inh: 1; GDH-TPI inh: 8; RecA intein inh: 46*; GFP chromophore: 9.8*

Results for N#CC1=C(N)N(c2ccccc2)C(c2cccc([N+](=O)[O-])c2)C1(C#N)C#N (configuration not stated) ?
Vc quorum ag: -1; Rv3671c inh: 5; Mtb FBA inh: 2; Mtb UGM inh: 0; GDH-TPI inh: 8; RecA intein inh: 39*; GFP chromophore: 24*

What do the screens show for `Nc1ccc2c(c1)OC1(CCCCC1)O2`?
Vc quorum ag: 0; Mtb FBA inh: -4; GDH-TPI inh: 0; RecA intein inh: 0

How did O=C(NC(=S)Nc1ccccc1F)C1CCCCC1 do in these assays?
Vc quorum ag: 0; Rv3671c inh: -6; Mtb FBA inh: -5; Mtb UGM inh: 0; GDH-TPI inh: -7

How did Cc1[nH]n(-c2ccccc2)c(=O)c1C(c1ccc([N+](=O)[O-])cc1)c1c(C)[nH]n(-c2ccccc2)c1=O do in these assays?
Vc quorum ag: inactive; Rv3671c inh: -185; Mtb FBA inh: -9; Mtb UGM inh: 2; GDH-TPI inh: 11; RecA intein inh: 95*; GFP chromophore: 1.6*

From PubChem BioAssay
